Source: PubChem BioAssay
In the library only some 3.7% were active in any assay of this set; here they are far more common.
RE007 growth inh – less growth of the S. pombe RE007 Vpr strain | 360,000 compounds, 0.21% hits | Potency, µM (titrated, usually from 92.2 µM), hits mostly inhibitors | S. pombe RE007 Vpr strain, BacTiter-Glo ATP luminescence, 24 h; active = well fitted falling curve with a large enough effect; inconclusive = small, poorly fitted or top-dose-only effect; inactive = no such curve, though single readings can be large or run the other way; also: nearly all actives have a fitted effect of over 50% in size
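Fission yeast RE007 carrying one integrated HIV-1 vpr copy, seeded at OD 0.01 in PMG+AL medium with 23 nL pinned compound. Grown 24 h at 30 degrees; viability read by BacTiter-Glo luminescence after 5 min.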
Tb PYK inh – inhibitors of Trypanosoma brucei pyruvate kinase. Q57TT1. TbPYK enzyme, Kinase-Glo Plus ATP luminescence, 45 min. Potency, µM (top dose mostly 76.8 µM), most hits filed as inhibitors. 410,000 compounds, 0.12% hits; also: nearly all actives have a fitted effect of over 50% in size
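TbPYK + substrate in 50 mM TEA pH 7.2, 100 mM KCl, 10 mM MgCl2, 0.05% BSA, 0.01% Tween-20; cpd pinned; ADP 130 uM final; 45 min RT; Kinase-Glo Plus 10 min; luminescence endpoint.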
FMDV inh – foot and mouth disease virus antiviral activity | 410,000 compounds, 1.2% hits | FMDV antiviral cell-based qHTS | Potency, µM (highest dose often 57.9 µM), hits mostly inhibitors | AID 1159524; calls by dose curve; tested in HEK293T cells; also: read-out not given here; nearly all actives have a fitted effect of over 45% in size
Sm TGR inh – inhibitors of Schistosoma mansoni thioredoxin glutathione reductase. Q962Y6. purified TGR, DTNB reduction, TNB absorbance 405 nm. Potency, µM (titrated, usually from 114 µM), actives largely listed as inhibitors. 360,000 compounds, 3% hits; also: nearly all actives have a fitted effect of over 60% in size
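TGR 20 nM + NADPH 100 uM (dispensed conc.), cpd preinc 15 min RT; start with NADPH (500 uM addition) then DTNB (15 mM addition). Kinetic TNB absorbance, 405 nm filter. Four-parameter Hill fit across titration.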
Of the large screens only hits and unclear results are named; the others gave an inactive call. Unless noted, calls follow the shape of the dose curve; as a rule, active = well fitted curve in the direction sought with a large enough effect; inconclusive = small, poorly fitted or top-dose-only effect, or another doubt; inactive = no such curve, though single readings can be large; an effect the other way counts as inactive or inconclusive.

CN(C(=O)CC1C(=O)NCCN1Cc1cccc(F)c1F)C1CCOCC1 (configuration not stated)	Sm TGR inh inconclusive
CCCCN(C)c1nc(-c2ccco2)c2c(c1C#N)CC(C)(C)OC2	Tb PYK inh inconclusive, Sm TGR inh 2.8µM
COc1ccccc1C(CNC(=O)c1oc2ccccc2c1C)N1CCCC1 (configuration not stated)	Sm TGR inh 31.6µM
COC(=O)N1C(=O)[C@@](c2ccccc2)(C2CCCC2)N1C(=O)OC	FMDV inh 20µM, Sm TGR inh inconclusive
Cc1cc(C)cc(Oc2coc3cc(OCC(=O)NC4CCCCC4)ccc3c2=O)c1	none (no result: RE007 growth inh)
O=C(OCc1nc2ccc(Cl)cc2n1CCO)c1ccc(O)cc1	none
COC(=O)Cn1c(=O)c2cccn2c2cccnc21	none (no result: RE007 growth inh)
CCn1nc(C)c(CN2CCC3(CCC(CNC(=O)c4ccccc4)O3)CC2)c1C (configuration not stated)	none (no result: RE007 growth inh, Tb PYK inh, Sm TGR inh)
COc1ccccc1NC(=O)COc1ccc(-c2nn(C)c(=O)c3ccccc23)cc1	FMDV inh 17.8µM, Sm TGR inh inconclusive
CC(C)(C)C(=O)/C(=C/c1ccc(Cl)cc1)n1cncn1	FMDV inh 16µM, Sm TGR inh inconclusive
C=CCNc1nc(N)c(C(=C(C#N)C#N)c2ccc(Br)cc2)s1	FMDV inh 5.62µM
CCN1CCN(c2cc(-c3ccc(F)cc3)c3c(n2)CCCCCC3)CC1	none (no result: RE007 growth inh, FMDV inh, Sm TGR inh)
CC1(C)Cc2c(C#N)c(N3CCN(C(=O)c4ccccc4)CC3)nc(-c3ccco3)c2CS1	Sm TGR inh 3.2µM
COc1cc(NC(=O)Nc2cccc(-c3noc(C)n3)c2)cc(OC)c1OC	FMDV inh inconclusive (no result: RE007 growth inh)
CCCCc1n[nH]c(=S)n1Cc1ccc(Cl)cc1	Tb PYK inh 10µM
CCN(CC)c1ccc(NC(=O)CCCN2C(=O)C(c3ccccc3)Oc3cccnc32)c(C)c1 (configuration not stated)	FMDV inh inconclusive (no result: RE007 growth inh)
N#CC1c2ccccc2-n2nncc2CN1Cc1cc(Cl)cc(Cl)c1 (configuration not stated)	FMDV inh 8.91µM (no result: Sm TGR inh)
O=C(CCl)NCc1c(Cl)cccc1-n1cccc1	Sm TGR inh 32µM
O=C(NC(N1CCOCC1)C(Cl)(Cl)Cl)c1ccc(Br)cc1 (configuration not stated)	Sm TGR inh inconclusive
COc1ccc(C(C)=O)cc1CSc1nnnn1-c1ccc(O)cc1	Sm TGR inh 7.08µM
CCCNC(=O)c1ccc(S(=O)(=O)c2ccc(OC)cc2)c([N+](=O)[O-])c1	FMDV inh inconclusive, Sm TGR inh 2.24µM
COC(=O)N1C(=O)[C@](c2ccccc2)(C2CCCCC2)N1C(=O)OC	Sm TGR inh 5.01µM
Cc1cc2c(c(-c3cnccn3)c1)OC(CNC(=O)c1ccccc1C(F)(F)F)C2 (configuration not stated)	none (no result: RE007 growth inh, Tb PYK inh, Sm TGR inh)
CCC1C(=O)NCCN1Cc1ccc2c(c1)CN(Cc1ccc(OC)cc1OC)CCO2 (configuration not stated)	none (no result: RE007 growth inh, Tb PYK inh, Sm TGR inh)
CCOC(=O)c1c(NC(=S)NC)sc2c1CC(C)(C)SC2	Tb PYK inh inconclusive, Sm TGR inh 10µM
COc1ccc(OC)c(S(=O)(=O)Nc2ccc(O)c3ccccc23)c1	Tb PYK inh inconclusive, Sm TGR inh 10µM
Cc1ccc(NC(=O)CN2C(=O)S/C(=C/c3ccc(-c4cc(C(=O)O)ccc4C)o3)C2=O)cc1C	none
COc1ccc(C(=O)OCCCc2cc3ccccc3c(=O)o2)cc1	Sm TGR inh 50.1µM
CCc1ccc(-n2nnc(-c3nc(-c4cccs4)no3)c2N)cc1	none (no result: RE007 growth inh)
O=C(NCc1cccc(Cl)c1)C1CCCN(c2nn3cc(-c4ccc(F)cc4)nc3s2)C1 (configuration not stated)	FMDV inh 11µM (no result: RE007 growth inh)
Cn1ncc2c(O/N=C(\N)c3ccc(C(F)(F)F)cc3)ncnc21	FMDV inh 22µM
CCOC(=O)[C@]12Cc3cc(Cl)ccc3[C@H]1N(C(C)C)C(=O)c1ccccc12	FMDV inh 10µM (no result: Sm TGR inh)
CC(C)c1ccc(NC(=O)c2ccc3c(c2)CCCN3S(C)(=O)=O)cc1	FMDV inh 10µM (no result: RE007 growth inh)
Cc1ccc(C)c(S(=O)(=O)N2CCN(C(=O)Cc3ccsc3)CC2)c1	FMDV inh 4.47µM
c1ccc(-c2nc(-c3ccco3)cs2)nc1	RE007 growth inh inconclusive, Tb PYK inh inconclusive, Sm TGR inh 22.4µM
CCn1c(O)c(N=NC(=O)CNC(=O)/C=C/c2ccco2)c2ccccc21	Sm TGR inh 35.5µM (no result: FMDV inh)
COCCCn1c(N)c(C(=O)Nc2ccccc2)c2nc3ccccc3nc21	none
CCOc1ccc(NC(=O)CCc2c(C)nc3c(c(C)nn3-c3ccccc3)c2C)cc1	none (no result: RE007 growth inh)
Cc1ccccc1N1C(=O)/C(=C/c2ccco2)C(=O)NC1=S	Sm TGR inh 45µM (no result: RE007 growth inh, Tb PYK inh, FMDV inh)
Cc1ccc(-n2c(SCc3ccccc3F)nc3[nH]ncc3c2=O)cc1Cl	none (no result: RE007 growth inh)
COC(=O)C1=C(O)/C(=C\c2cc(C)n(-c3ccccc3C)c2C)N=C1C	Sm TGR inh 25µM (no result: FMDV inh)
CN(C(=O)CC1C(=O)NCCN1Cc1c(F)cccc1Cl)C1CCOCC1 (configuration not stated)	Sm TGR inh 50.1µM
COc1ccc(/C=N/OCC(=O)NC(c2ccccc2)c2ccccc2)cc1OC	FMDV inh 7.08µM
Cc1ccc(CNC(=O)CCc2nnc(Cc3ccc(-c4ccccc4)cc3)o2)o1	Sm TGR inh 25µM
CCCSc1ncnc2c1c(-c1ccccc1)cn2-c1ccccc1OC	none (no result: RE007 growth inh)
CC(NC(=O)c1cc(F)ccc1F)c1nnc2n1CCN(Cc1ccco1)CC2 (configuration not stated)	none (no result: RE007 growth inh, Tb PYK inh, Sm TGR inh)
COC(=O)c1cc2c(s1)c1cnn(Cc3ccccc3F)c(=O)c1n2C	none (no result: RE007 growth inh, Tb PYK inh, FMDV inh)
O=C(CSc1ccc2nnc(CCNC(=O)c3ccccc3)n2n1)NCc1ccco1	none
CN(Cc1ccccc1)C(=O)[C@H]1CCC(=O)N1Cc1ccco1	Sm TGR inh 16µM
COc1cc(Nc2ccccc2Cl)c([N+](=O)[O-])nc1[N+](=O)[O-]	FMDV inh inconclusive, Sm TGR inh 39.8µM
COc1ccc(Cc2nnc(SCC(=O)NCc3ccco3)o2)cc1	Sm TGR inh 50.1µM
c1coc(-c2nn3c(-c4ccco4)nnc3s2)c1	Sm TGR inh 14µM
COc1cc(NS(=O)(=O)c2ccc(C)cc2)c2ncccc2c1	FMDV inh inconclusive
O=C(N/N=C/c1ccncc1)c1ccccn1	none
Cc1occc1-c1nnc(SCC(=O)c2ccc(F)cc2)n1Cc1ccco1	Sm TGR inh 22.4µM
Cc1c(Cl)cccc1-n1c(CCC(=O)O)ccc1-c1cccs1	Sm TGR inh 40µM (no result: RE007 growth inh)
O=C(Nc1ccccc1N(C(=O)c1ccco1)S(=O)(=O)c1cccs1)c1ccco1	Sm TGR inh 44.7µM
COc1ccc(-c2nnc3ccc(SCC(=O)Nc4cc(C)on4)nn23)cc1	none (no result: RE007 growth inh, Tb PYK inh, FMDV inh)
COC(=O)c1cc(=O)n(Cc2cccs2)c(=Nc2ccccc2)s1	FMDV inh inconclusive
